Experimental findings from PubChem BioAssay (Tox21) are described below.

Values joined by “and” are separate entries in the source; they are usually repeats but may differ in a detail not shown here. Equal values may be shown once. Inconclusive results are not listed. A call without a number means that no potency is given here. The source holds several records for some structures; these can differ, active in one and inactive in another. Active and inactive are the calls of the source. Calls come from the whole dose curve; as a rule, active = well fitted activation curve with a large enough effect in the repeat runs; inconclusive = weak or mixed curves; inactive = flat fitted curve, though single readings scatter.
Potency is the fitted concentration of half-maximal effect.

The assay can be described thus: A CellTox Green Cytotoxicity Assay to monitor cytotoxicity in HEK293 cells - 8 hour (AID 1224884). Note: nearly all actives have a fitted effect of over 35% in size. The conditions noted are these: CellTox Green fluorescence; series mostly up to 76.8 µM; cytotoxicity increase: at the top concentration. The text has this: National Center for Advancing Translational Sciences [NCATS]
NIH Chemical Genomics Center [NCGC]
U.S. Environmental Protection Agency [EPA]
National Institutes of Environmental Health Sciences [NIEHS]
National Toxicology Program [NTP]
Cell-based models are critical for drug discovery. Determining the natural cytotoxic effects resulting from test compounds is an essential research activity. A CellTox Green Cytotoxicity Assay to monitor cytotoxicity in real time of continues cell culture during 40 hours of the compound treatment was used to screen Tox21 10K library compounds in Hek293 cells. CellTox Green Cytotoxicity Assay is a nonlytic, homogeneous, biofluorescent method to measure cytotoxicity in cell culture after experimental manipulation. The assay system uses a proprietary asymmetric cyanine dye that is excluded from viable cells but preferentially stains the dead cell's DNA. […] Viable cells produce no appreciable increases in fluorescence. Therefore, the fluorescence signal produced by the binding interaction with dead cell DNA is proportional to cytotoxicity.
The mixture of Hek293 cell suspension and reagents were dispensed at 600cells/6 ul/well in 1536-well tissue culture treated black solid bottom plates using a Multidrop dispenser. After the assay plates were incubated at a 37 C/5% CO2 incubator for 5 hours, 23 nL of compounds dissolved in DMSO, positive and negative controls was transferred to the assay plate by a pintool work station. The plates were incubated at 37 C for 40 hours. The fluorescence intensity were measured at 0h, 8h, 16h, 24h, 32h and 40h time points using ViewLux plate reader during compound treatment.
With `C=C(C)C#N`, the Potency result is “inactive”.

As for `O=S(=O)(O)C(F)(F)C(F)(F)C(F)(F)C(F)(F)C(F)(F)C(F)(F)C(F)(F)C(F)(F)F`, the Potency was 37 µM (active) and inactive and 11 µM (active).

As for `CCOP(=S)(OCC)SCSC(C)(C)C`, the Potency result was “inactive”.

Turning to `CSc1nc(NC(C)C)nc(NC(C)C)n1`, the Potency entry was “inactive”.

For `CCCCCCCCCCCCCl`, the Potency result was “inactive and 19.5 µM (active)”.

As to `CC1CC(=O)O1` (stereo not given), the “cytotoxicity increase” value is -2.81% (inactive).

On to `O=C1Nc2ccc(Cl)cc2C(c2ccccc2)=NC1O` (stereo not given), for which the Potency entry is “inactive”.

For `CCOS(=O)(=O)OCC`, the Potency entry was “inactive”.

For the molecule `ClCc1ccccn1`, the Potency entry is “inactive”.

On to `C=CC(=O)OCC(CC)(COC(=O)C=C)COC(=O)C=C`, for which the Potency entry is “inactive”.

In the case of `Oc1ccc(Cl)cc1Cc1ccccc1`, the Potency entry was “inactive”.

With `N#Cc1cccnc1`, the Potency result was “inactive”.

In the case of `COP(=S)(OC)SCn1nnc2ccccc2c1=O`, the Potency result was “inactive”.

Turning to `CCC/C=N/O`, the Potency result is “inactive”.

`O=[N+]([O-])/N=C1\NCCN1Cc1ccc(Cl)nc1`: the Potency result was “inactive”.

With `ClCC(Cl)CCl`, the Potency entry is “inactive”.

As for `CC(C)Nc1ccc(Nc2ccccc2)cc1`, the “cytotoxicity increase” value was 22.8% (inactive).

On to `CCCCSP(=O)(SCCCC)SCCCC`, for which the Potency entry is “inactive”.

As to `CCC[CH2][Sn]([Cl])([Cl])[CH2]CCC`, the Potency result is “inactive and 49 µM (active)”.

As to `C[C@]12CCC(=O)C=C1CC[C@@H]1[C@@H]2CC[C@@]2(C)[C@H]1CC[C@]2(C)O`, the Potency was 44 µM (active) and inactive.

For `ClC(Cl)(Cl)Br`, the Potency result is “inactive”.

For the molecule `CC(C)(C#N)N=NC(C)(C)C#N`, the Potency entry is “inactive”.

With `COP(=S)(OC)Oc1ccc(Sc2ccc(OP(=S)(OC)OC)cc2)cc1`, the Potency result was “inactive”.

Regarding `O=C1C(Cl)=C(Cl)C(=O)c2ccccc21`, the Potency is 27.6 µM (active) and inactive.

`O=P(OCCCl)(OCCCl)OCCCl`: the Potency entry was “inactive”.

For `CN(C)c1nc(=O)n(C2CCCCC2)c(=O)n1C`, the “cytotoxicity increase” value was -14.8% (inactive).

Consider `N#Cc1c(Cl)c(Cl)c(Cl)c(C#N)c1Cl`, for which the Potency is 7.76 µM (active).

Take `C[N+](C)(C)C`: the Potency entry was “inactive”.

As for `CC(C)Nc1nc(Cl)nc(NC(C)C)n1`, the Potency result was “inactive”.

For `C[N+](C)(C)CC(=O)[O-]`, the Potency result is “inactive”.

For `[Cl-].[Cl-].[Cl-].[Fe+3]`, the “cytotoxicity increase” value is 12.1% (inactive).

Consider `CNC(=O)Oc1cccc2c1OC(C)(C)C2`, for which the Potency result is “inactive”.

On to `c1ccc2c(c1)Nc1ccccc1S2`, for which the “cytotoxicity increase” value is 2.28% [at 35.3 µM] (inactive).

Take `ClC(Cl)(Cl)c1ccccc1`: the Potency entry was “inactive”.

In the case of `Clc1cccc(C(Cl)(Cl)Cl)n1`, the Potency result is “inactive”.

As for `NN=C(N)N`, the Potency result is “inactive”.

For `N#CCCCCC#N`, the Potency result was “inactive”.

For `COC(=O)Nc1nc2ccccc2[nH]1`, the Potency entry is “inactive”.

Turning to `CC(C)COC(=O)c1ccccc1C(=O)OCC(C)C`, the Potency result is “inactive”.

On to `C[N+](C)(C)CC(=O)O`, for which the Potency entry was “inactive”.
